Data on 8 compounds can be found in PubChem BioAssay (NCI).

The nature of this test: NCI Yeast Anticancer Drug Screen. Data for the sgs1 strain (AID 173).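 Further: 0% = growth of vehicle-only control cultures.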 To be noted: S. cerevisiae sgs1 mutant, hits give high values. As for the experimental part:
Growth inhibition of yeast strains with defined genetic alterations is measured as a screen for potential anti-cancer activity. Selected strains with alterations in DNA damage repair or cell cycle control were exposed to compounds and growth inhibition was measured relative to vehicle treated controls. The strain used in this assay is sgs1

About 79,000 compounds went through this panel and 15% of them were active in at least one assay; those are over-represented in the sample as a whole. Values without a mark were called inactive. Active and inactive are the calls of the source. No stated cut-off is given here; in the data, active means growth inhibition above about 70%; inactive means the rest.

In the case of `Cc1ccc(NC(c2ccccc2)c2ccc3cccnc3c2O)cc1` (stereo not given), the growth inhibition was 2% (at 1.2 µM); 3% (at 3.7 µM); 3% (at 11.0 µM); 0% (at 33.0 µM); -3% (at 100.0 µM).

In the case of `c1ccc2[nH]c(-c3cscn3)nc2c1`, the growth inhibition (at 1.2 µM) is -1%; the growth inhibition (at 3.7 µM) was -3%; the growth inhibition (at 11.0 µM) was -1%; the growth inhibition (at 33.0 µM) was -3%; the growth inhibition (at 100.0 µM) is -2%.

Turning to `Cc1ccccc1N=Cc1cc(Cl)ccc1O`, the growth inhibition was -2% (at 1.2 µM); -3% (at 3.7 µM); 4% (at 11.0 µM); 20% (at 33.0 µM); 92% (active) (at 100.0 µM).

As for `CN(C)CCCCN1c2ccccc2Sc2ccc(N=[N+]=[N-])cc21`, the growth inhibition (at 1.2 µM) is 10%; the growth inhibition (at 3.7 µM) was 42%; the growth inhibition (at 11.0 µM) is 43%; the growth inhibition (at 33.0 µM) is 67%; the growth inhibition (at 100.0 µM) is 99% (active).

With `OC(/C=C/c1ccccc1)(Cc1cc(-c2ccccc2)n[nH]1)c1ccccc1` (stereo not given), the growth inhibition (at 1.2 µM) was -9%; the growth inhibition (at 3.7 µM) was 6%; the growth inhibition (at 11.0 µM) is 4%; the growth inhibition (at 33.0 µM) was 9%; the growth inhibition (at 100.0 µM) is 1%.

In the case of `CC1SC2(C(=O)Nc3ccc(Cl)cc32)N(c2ccc(Cl)cc2)C1=O` (stereo not given), the growth inhibition was -2% (at 1.2 µM); 0% (at 3.7 µM); 12% (at 11.0 µM); 98% (active) (at 33.0 µM); 94% (active) (at 100.0 µM).

In the case of `Cc1csc(=S)n1OC(=O)NC1CCCCC1`, the growth inhibition is, setting by setting: (at 1.2 µM) -42%; (at 3.7 µM) 98% (active); (at 11.0 µM) 99% (active); (at 33.0 µM) 100% (active); (at 100.0 µM) 99% (active).

Turning to `O=P(NC1CCCCC1)(OCc1ccccc1)OCc1ccccc1`, the growth inhibition by setting is: (at 1.2 µM) 0%; (at 3.7 µM) -1%; (at 11.0 µM) 0%; (at 33.0 µM) 9%; (at 100.0 µM) 17%.
